High-throughput results from PubChem.
Sampled rows, rich in hits. Any-hit rate of the full collection: about 0.95%.
Giardia FBPA inh = qHTS Assay for Inhibitors of Fructose-1,6-bisphosphate Aldolase from Giardia Lamblia | A8B2U2 | purified Giardia FBPA | Potency, µM (series often up to 59.6 µM), for inactives: top-dose activity, negative = inhibition, hits mostly inhibitors | actives 0.71% (n = 290,000) | AID 2451, 2010; note: nearly all actives have a fitted effect of over 55% in size
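40 nM FBPA preincubated 10 min at RT with compound (up to 57.5 uM final), then substrate plus GAPDH/TPI/NAD/arsenate coupling and diaphorase/resazurin added. Fluorescence read after 20 min at RT, 525/598 nm.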
LmPK inh = qHTS Assay for Inhibitors of Leishmania Mexicana Pyruvate Kinase (LmPK). Q27686. purified LmPK, Kinase-Glo ATP luminescence, 1 h. Potency, µM (highest dose often 57.5 µM), without a hit: top-dose activity change, negative = inhibition, usual class: inhibitors. actives 0.37% (n = 290,000). AID 1721, 2009
Target sequence (Q27686 whole entry, looked up): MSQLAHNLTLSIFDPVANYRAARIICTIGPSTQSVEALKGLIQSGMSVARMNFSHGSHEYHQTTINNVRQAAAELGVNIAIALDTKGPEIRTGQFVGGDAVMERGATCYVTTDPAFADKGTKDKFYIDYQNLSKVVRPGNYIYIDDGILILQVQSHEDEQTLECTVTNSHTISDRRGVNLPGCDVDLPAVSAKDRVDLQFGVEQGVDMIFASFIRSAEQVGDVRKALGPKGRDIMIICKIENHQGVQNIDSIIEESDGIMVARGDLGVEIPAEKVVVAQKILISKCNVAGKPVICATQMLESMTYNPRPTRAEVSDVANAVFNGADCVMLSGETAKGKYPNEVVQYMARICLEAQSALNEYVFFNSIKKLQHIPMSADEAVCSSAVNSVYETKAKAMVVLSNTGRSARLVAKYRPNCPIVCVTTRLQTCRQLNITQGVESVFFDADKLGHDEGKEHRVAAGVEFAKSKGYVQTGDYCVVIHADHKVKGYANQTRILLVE
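ATP generated from ADP (0.1 mM) and PEP (0.5 mM) by 0.1 nM LmPK over 1 h at room temperature (pH 7.2 imidazole buffer) was detected by coupled luciferase luminescence. Values were normalized to uninhibited and no-enzyme wells.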
RE007 growth inh = qHTS Assay for Inhibitors of the HIV-1 protein Vpr | S. pombe RE007 Vpr strain, BacTiter-Glo ATP luminescence, 24 h | Potency, µM (doses to about 92.2 µM), without a hit: top-dose activity change, negative = less growth, most hits filed as inhibitors | actives 0.21% (n = 360,000); active = well fitted falling curve with a large enough effect; inconclusive = small, poorly fitted or top-dose-only effect; inactive = no such curve, though single readings can be large or run the other way; note: nearly all actives have a fitted effect of over 50% in size
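Fission yeast RE007 carrying one integrated HIV-1 vpr copy, seeded at OD 0.01 in PMG+AL medium with 23 nL pinned compound. Grown 24 h at 30 degrees; viability read by BacTiter-Glo luminescence after 5 min.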
Tb PYK inh = qHTS of Trypanosoma Brucei Inhibitors; actives 0.12% (n = 410,000); TbPYK enzyme, Kinase-Glo Plus ATP luminescence, 45 min; Potency, µM (highest dose often 76.8 µM), for inactives: at the highest dose activity, negative = inhibition, hits mostly inhibitors; pyruvate kinase (Trypanosoma brucei), Q57TT1; note: nearly all actives have a fitted effect of over 50% in size
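Assay buffer: 50 mM TEA pH 7.2, 100 mM KCl, 10 mM MgCl2, 0.05% BSA, 0.01% Tween-20. Pyruvate kinase from T. brucei plus substrate met compound, then ADP (130 uM final). Luminescence was read post 45 min RT.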
An asterisk follows results filed as active; ? = inconclusive; · = no result shown; [ ] = another dose, or the depositor's remark. Unless noted, calls come from the whole dose curve; as a rule, active = well fitted curve in the direction sought with a large enough effect; inconclusive = small, poorly fitted or top-dose-only effect, or another doubt; inactive = no such curve, though single readings can be large; an effect the other way counts as inactive or inconclusive. % is set by controls: 0 for no effect and ±100 for the full control effect; potency is the fitted concentration of half-maximal effect.

SMILES	Giardia FBPA inh	LmPK inh	RE007 growth inh	Tb PYK inh
Cn1c(COc2ccc(Br)cc2)nnc1SC1CCc2ccccc2C1=O (stereo unspecified)	18µM*	3%	10%	-17%
Cc1ccc2c(c1)COc1c3ccc(C(=O)N4CCOCC4)cc3nn1-2	6%	16µM*	-33%	-15%
Cc1ccc2nc(N(CCCN(C)C)C(=O)c3ccc4ncsc4c3)sc2c1	-21%	2%	4%	25µM*
O=C(c1ccc2nc(-c3ccco3)c(-c3ccco3)nc2c1)N1CCC2(CC1)OCCO2	7.1µM*	1%	-9%	-9%
O=C(O)CSC1CC(=O)N(c2ccc(Cl)c(Cl)c2)C1=O (stereo unspecified)	13%	1%	11µM*	7%
O=C(N/N=C/c1ccc(N2CCOCC2)o1)c1cccc([N+](=O)[O-])c1	?	-3%	3%	13µM*
Cc1ccc2nc(-c3ccc(O)c(O)c3)cn2c1	?	?	17%	-23%
COCCN=c1scc(-c2ccco2)n1/N=C/c1ccc(O)c(O)c1O	18µM*	-1%	-25%	?
CC(C)(C)N1C(=O)[C@H]2[C@H]3[C@H](O)[C@H](O)C/C(=N/OCc4ccccc4)[C@H]3CC[C@@H]2C1=O	-3%[12.9 µM]	·	·	·
CC(C(=O)O)c1ccc(/C=C2\CCCCC2=O)cc1 (stereo unspecified)	·	·	·	1%
Cc1n[nH]c(=S)c2nn(-c3ccccc3)c(C)c12	-18%	0%	·	·
CC(C)(C)N1C(=O)[C@H]2[C@H]3[C@H](O)[C@H](O)C/C(=N/NC(=O)OCc4ccccc4)[C@@H]3CC[C@@H]2C1=O	0%[12.9 µM]	·	·	·
CCCn1c(C(C)NC(=O)c2ccccc2)n[nH]c1=S (stereo unspecified)	19%	-2%	-13%	?
CCOC(=O)c1c(OCC)[nH]c2c1cc(O)c1ccccc12	20µM*	?	-18%	-19%
O=C(O)c1ccc(N=Nc2c(O)[nH]c3ccccc23)cc1	-5%	14µM*	?	-28%
S=c1[nH]nc(CCc2nc3ccccc3[nH]2)n1-c1cccc(Cl)c1	-1%	10µM*	2%	?
CCCc1ccc(S(=O)(=O)N2CCN(Cc3ccco3)CC2)cc1	1%	1%	-9%	-9%
CCCCCCCCCCCCCCCCCC(=O)OCCO	·	·	·	1%
COC1=CC(=O)c2ccccc2C1=O	·	·	22µM*	-6%
Fc1ccc(C2CC(c3ccco3)=Nc3ccccc3S2)cc1 (stereo unspecified)	?	14%	25µM*	4%
CC/C=C(/C(=O)N[C@@H]1C(=O)N2C(C(=O)OCOC(=O)C(C)(C)C)=C(COC(N)=O)CS[C@H]12)c1csc(N)n1	·	·	·	-6%
O=C(Nc1ccccc1)N1CCCC2(CCN(C(=O)c3cnccn3)CC2)C1	3%	·	·	-10%
COC(=O)c1nn(-c2ccc3c(c2)CCN3C(C)=O)cc1O	·	10µM*	-7%	18µM*
CCOc1cc(CNc2ccc(O)cc2)ccc1OCc1ccc(Cl)cc1Cl	16µM*	-1%	0%	-21%
O=C1C(=Cc2cccs2)C(=O)c2ccccc21	?	14µM*	·	-19%
SMILES	Giardia FBPA inh	LmPK inh	RE007 growth inh	Tb PYK inh
Nc1ccc2nc(-c3ccccc3)[nH]c2c1	-13%	14µM*	-6%	-12%
CC(=O)Oc1ccccc1C(=O)C=Cc1cccc([N+](=O)[O-])c1	·	·	25µM*	7%
COc1ccc(C(=O)c2ccccc2)cc1	-2%	12%	-20%	0%
CCN(C(=S)Nc1cc(S(=O)(=O)N2CCOCC2)ccc1Cl)c1cccc2ccccc12	7.1µM*	-1%	-6%	-9%
O=C(O)c1ccc(NS(=O)(=O)c2ccsc2C(=O)O)cc1	16%	·	·	·
O=C(Nc1ccccc1C(=O)N/N=C/c1ccc(O)cc1)c1ccccc1	-9%	14µM*	?	-23%
NS(=O)(=O)c1ccc(N/C=C\C(=O)c2ccc(F)cc2)cc1	1%	-16%	-21%	-6%
COC(=O)CC1C(=O)NCCN1C(=O)c1sc2ccccc2c1Cl (stereo unspecified)	2%	1%	1%	-1%
Cc1ccc(-n2c(N)c(C(=O)N3CCOCC3)sc2=S)cc1	-19%	-4%	8%	-25%
COC(=O)c1ccc(-n2c(C)cc(C(=O)CCl)c2C)cc1	8%	0%	25µM*	-1%
COc1ccc(NC(=O)c2ccc(NC(=O)c3cccnc3)cc2)cc1	·	·	-1%	3%
O=C(OCCN1CCOCC1)c1cccc(F)c1	-21%	7%	8%	1%
Cc1ccc(N/N=C/c2ccncc2)cc1	5%	-1%	7%	3%
CC(=O)Oc1cccc(N2C(=O)C3C4C=CC(C4=C(C)C)C3C2=O)c1 (stereo unspecified)	2%	-1%	35µM*	-23%
O=C1/C(=C/c2cccs2)Cc2ccccc21	2%	?	?	6%
COc1cccc(-c2ccc3ncnc(NCc4cnc(C)cn4)c3c2)c1	7%	·	·	·
CCOc1cccc(/C=N/N=C/c2cccc(OCC)c2O)c1O	-3%	-8%	-8%	-3%
Cc1cc(Cl)ccc1NNC(N)=S	?	3%	16µM*	-6%
CC(=O)Nc1ccc(Nc2nc3ccc(Cl)cc3n3cnnc23)cc1	·	·	·	0%
CCOc1ccc(N=Nc2c(=O)[nH]n3c(=O)cc(C)[nH]c23)cc1	-14%	14µM*	?	-12%
Cc1ccc(O)c(CP(=O)(c2ccccc2)c2ccccc2)c1	-4%	2%	10%	0%
CC(=O)C1=C(C)OC(N)=C(C#N)C1c1ccco1 (stereo unspecified)	?	17%	-15%	-13%
Cc1cccc(NCc2n[nH]c(=S)n2-c2ccccc2)c1	1%	-18%	-17%	?
COc1cc2c(C#N)c(N3CCCC3)nc(N)c2c(N)n1	1.3µM*	4%	-5%	2%
CCOC(=O)N/N=C1/C[C@@H](O)[C@@H](O)[C@@H]2[C@@H]3C(=O)N(c4cccc(Oc5ccccc5)c4)C(=O)[C@H]3CC[C@@H]12	1%[12.9 µM]	·	·	·
SMILES	Giardia FBPA inh	LmPK inh	RE007 growth inh	Tb PYK inh
O=C(C1CCN(C2CC(=O)N(c3ccc(Cl)cc3)C2=O)CC1)N1CCOCC1 (stereo unspecified)	0%	-3%	13µM*	-9%
Cc1nc(C)c(/C(O)=C/c2nc3ccc([N+](=O)[O-])cc3oc2=O)o1	13µM*	-3%	·	·
Cc1ccc(NC(=O)N2CCCc3ccccc32)cc1	-5%	2%	-2%	-2%
Cc1ccc(C)c(N2CCN(Cc3csc(C)c3C)CC2)c1	·	·	·	17%
CC(C)(C)NC(=O)NC(=O)CN1CCN(c2ccc(O)cc2)CC1	?	13µM*	-3%	?
CCOC(=O)C1CCCN(C2CC(=O)N(c3ccc(C)cc3)C2=O)C1 (stereo unspecified)	3%	-8%	?	0%
COc1ccc(C(=O)CCN2CCN(c3ccccc3OC)CC2)cc1	?	-5%	?	-2%
O=C(CSc1nccc(-c2cccs2)n1)Nc1cccc(Cl)c1Cl	-1%	3%	-4%	-7%
Cn1c(=O)c(-c2cccs2)nc2cnc(N3CCOCC3)nc21	6%	·	·	·
O=[N+]([O-])c1cc([N+](=O)[O-])c2oc(-c3ccccc3)c(Br)c2c1O	4%	-7%	28µM*	10%
